We go through 8 molecules from PubChem BioAssay (EPA / NIEHS).

Records with an inconclusive call do not appear. Calls of active or inactive are those of the source. Rule for the calls, unless noted: active = hit-call score of the fitted dose curve at least 0.9, where 1 is the maximum; inactive = score below 0.9.

The target in experiment [1] is human Retinoid X Receptor beta (RXRb), RXRB (gene 6257) (UniProt P28702). The experiment is described as follows: ATG_RXRb_TRANS: Attagene TRANS-FACTORIAL HepG2 Assay for human Retinoid X Receptor beta (RXRb) (AID 2283013; active = hit-call score of the fitted dose curve at least 0.9, where 1 is the maximum). An outline of the steps:
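Transfect HepG2 with GAL4-UAS multi-reporter constructs (chimeric NR-Gal4, TRANS format); dose compound 24 h; isolate RNA, RT-PCR, FAM primer extension, HpaI digest; quantify by capillary electrophoresis; positive direction vs DMSO.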

Read-out in experiment [2]: E-selectin (Homo sapiens) (UniProt P16581)
In words: BSK_3C_Eselectin: BioMAP Diversity Plus: 3C Assay for Eselectin Biomarker Activity (AID 2283015).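 Note: cell surface E-selectin protein quantified by ELISA 24 h after dosing.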 The conditions noted are these: primary human endothelial cells (HUVEC); actives raise or lower the signal. The method, boiled down: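 Primary human umbilical vein endothelial cells (3C system), read 24 h after compound addition; E-selectin measured by ELISA. Bidirectional curve fitting against DMSO baseline; cytotoxicity by parallel SRB total-protein staining.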

Read-out in experiment [3]: Interleukin-1 alpha (IL1a), IL1A (gene 3552)
In words: BSK_BE3C_IL1a: BioMAP Diversity Plus: BE3C Assay for Interleukin-1 alpha (IL1a) Biomarker Activity (AID 2283016). The note with it: primary human bronchial epithelial cells; actives raise or lower the signal. An outline of the steps: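 BE3C primary human bronchial epithelium; cpd 24 h; IL-1a by ELISA; bidirectional fit vs DMSO; parallel SRB (0.1% SRB, 10% TCA fix, 560 nm) for cytotoxicity.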

Read-out in experiment [4]: Monocyte Chemoattractant Protein-1 (MCP1), CCL2 (gene 6347)
The experiment is described as follows: BSK_3C_MCP1: BioMAP Diversity Plus: 3C Assay for Monocyte Chemoattractant Protein-1 (MCP1) Biomarker Activity (AID 2283017). The conditions noted are these: primary human endothelial cells (HUVEC); actives raise or lower the signal. The method, boiled down: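 Human umbilical vein endothelial cells (3C system) exposed to chemicals for 24 h; MCP-1 quantified by ELISA against the DMSO baseline with bidirectional fitting, and parallel SRB staining used to assess cytotoxicity.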

Read-out in experiment [5]: Monocyte Chemoattractant Protein-1 (MCP1), CCL2 (gene 6347)
The experiment is described as follows: BSK_4H_MCP1: BioMAP Diversity Plus: 4H Assay for Monocyte Chemoattractant Protein-1 (MCP1) Biomarker Activity (AID 2283018). The conditions noted are these: primary human endothelial cells (HUVEC); actives raise or lower the signal. An outline of the steps: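 ELISA read-out of MCP-1 from human vascular endothelial primary cells taken at 24 hours after compound exposure. Activity was fitted in both directions relative to DMSO, which served as negative control.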

Read-out in experiment [6]: Human Leukocyte Antigen - DR isotype (HLADR), HLA-DRA (gene 3122)
In words: BSK_3C_HLADR: BioMAP Diversity Plus: 3C Assay for Human Leukocyte Antigen - DR isotype (HLADR) Biomarker Activity (AID 2283019). The note with it: primary human endothelial cells (HUVEC); actives raise or lower the signal. The method, boiled down: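 HUVEC monoculture, HLA-DR measured by ELISA 24 h after chemical dosing. Fitted bidirectionally against DMSO baseline; parallel SRB staining assessed cytotoxicity, with 3C proliferation read by SRB at 48 h.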

Read-out in experiment [7]: Interleukin-8 (IL8), CXCL8 (gene 3576)
The experiment is described as follows: BSK_3C_IL8: BioMAP Diversity Plus: 3C Assay for Interleukin-8 (IL8) Biomarker Activity (AID 2283020). The note with it: primary human endothelial cells (HUVEC); actives raise or lower the signal. An outline of the steps: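 ELISA read-out of IL-8 from human umbilical vein endothelium, measured 24 h after chemical dosing. Activity is expressed relative to DMSO negative control, with both increases and decreases fitted.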

Read-out in experiment [8]: Monokine induced gamma interferon (MIG), CXCL9 (gene 4283)
In words: BSK_3C_MIG: BioMAP Diversity Plus: 3C Assay for Monokine induced gamma interferon (MIG) Biomarker Activity (AID 2283021). The note with it: primary human endothelial cells (HUVEC); actives raise or lower the signal. An outline of the steps: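 Read-out is ELISA detection of MIG on human umbilical vein endothelial cells, taken 24 h after dosing. Gain or loss of signal was scored relative to DMSO controls using bidirectional curve fitting.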

Experiment [9] concerns the target human Vitamin D Receptor (VDR), VDR (gene 7421) (UniProt P11473). In words: ATG_VDR_TRANS: Attagene TRANS-FACTORIAL HepG2 Assay for human Vitamin D Receptor (VDR) (AID 2283022; active = hit-call score of the fitted dose curve at least 0.9, where 1 is the maximum). An outline of the steps:
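HepG2 cells were transiently transfected with GAL4-UAS reporter units and a chimeric VDR-Gal4 construct, then dosed for 24 hours. Reporter mRNA was quantified by RT-PCR, fluorescent labeling, HpaI digestion and capillary electrophoresis; gain of signal analysed vs DMSO.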

Experiment [10] in a line: BSK_3C_SRB: Viability Assessment in the BioMAP Diversity Plus: 3C Assay (AID 2283023).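 Note: fitted both ways against DMSO so a hit may be signal rise or drop.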 The conditions noted are these: primary human endothelial cells (HUVEC). The method, boiled down:
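Human umbilical vein endothelial cells in the 3C system, treated 24 h. Total protein measured by 0.1% sulforhodamine B staining after 10% TCA fixation, read at 560 nm; bidirectional fit versus DMSO.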

Read-out in experiment [11]: Matrix Metallopeptidase 1 (MMP1), MMP1 (gene 4312)
In words: BSK_BE3C_MMP1: BioMAP Diversity Plus: BE3C Assay for Matrix Metallopeptidase 1 (MMP1) Biomarker Activity (AID 2283024). The conditions noted are these: primary human bronchial epithelial cells; actives raise or lower the signal. The method, boiled down:
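Human bronchial epithelial cells (BE3C system) exposed to compound for 24 h; MMP1 then quantified by ELISA. Activity was fitted in both directions relative to DMSO.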

A short description of experiment [12]: BSK_3C_Vis: BioMAP Diversity Plus: 3C Assay for Morphology Visualization (AID 2283025).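 Note: fitted both ways so gain or loss versus DMSO counts.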 The conditions noted are these: primary human endothelial cells (HUVEC). An outline of the steps: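 Chemicals were added to primary human umbilical vein endothelium, cells were incubated 24 h, and morphology was then visualized by light microscopy. Gain or loss of signal was fitted bidirectionally relative to DMSO.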

Read-out in experiment [13]: Pselectin, SELP (gene 6403)
In words: BSK_4H_Pselectin: BioMAP Diversity Plus: 4H Assay for Pselectin Biomarker Activity (AID 2283026). The note with it: primary human endothelial cells (HUVEC); actives raise or lower the signal. An outline of the steps: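 ELISA read-out of P-selectin on human umbilical vein endothelium after 24 h of dosing. Values derive from bidirectional fitting relative to DMSO. Parallel SRB protein staining flagged overt cytotoxicity.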

Experiment [14] in a line: BSK_BE3C_SRB: Viability Assessment in the BioMAP Diversity Plus: BE3C Assay (AID 2283028). The note with it: primary human bronchial epithelial cells. An outline of the steps: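 Human bronchial epithelial primary cells in confluent culture, 24 h after chemical dosing; total protein by 0.1% SRB staining after 10% TCA fixation, read at 560 nm. Bidirectional fitting versus DMSO baseline.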

Read-out in experiment [15]: Thrombomodulin, THBD (gene 7056)
The experiment is described as follows: BSK_3C_Thrombomodulin: BioMAP Diversity Plus: 3C Assay for Thrombomodulin Biomarker Activity (AID 2283029). The conditions noted are these: primary human endothelial cells (HUVEC); actives raise or lower the signal. The method, boiled down:
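Read-out is ELISA of thrombomodulin on human umbilical vein endothelium 24 h after chemical dosing. Gain or loss of signal is scored relative to DMSO. Overt cytotoxicity is checked in parallel cultures by sulforhodamine B staining.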

Read-out in experiment [16]: Urokinase-type plasminogen activator receptor (uPAR), PLAUR (gene 5329)
The experiment is described as follows: BSK_4H_uPAR: BioMAP Diversity Plus: 4H Assay for Urokinase-type plasminogen activator receptor (uPAR) Biomarker Activity (AID 2283030). The note with it: primary human endothelial cells (HUVEC); actives raise or lower the signal. The method, boiled down:
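Human umbilical vein endothelial cells in the 4H system, 24 h after chemical dosing. Cell-surface uPAR measured by ELISA, fitted in both directions versus DMSO; cytotoxicity checked by SRB total protein in parallel cultures.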

Read-out in experiment [17]: Vascular endothelial growth factor receptor 2 (Homo sapiens) (UniProt P35968)
The experiment is described as follows: BSK_4H_VEGFRII: BioMAP Diversity Plus: 4H Assay for Vascular endothelial growth factor receptor 2 (VEGFR2) Biomarker Activity (AID 2283031). The conditions noted are these: primary human endothelial cells (HUVEC); actives raise or lower the signal. An outline of the steps:
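Primary human umbilical vein endothelial cells (4H system), 24 h exposure; cell-surface VEGFR2 measured by ELISA. Bidirectional fitting versus DMSO; cytotoxicity checked in parallel by SRB total-protein staining.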

Read-out in experiment [18]: Human Leukocyte Antigen - DR isotype (HLADR), HLA-DRA (gene 3122)
In words: BSK_BE3C_HLADR: BioMAP Diversity Plus: BE3C Assay for Human Leukocyte Antigen - DR isotype (HLADR) Biomarker Activity (AID 2283032). The note with it: primary human bronchial epithelial cells; actives raise or lower the signal. An outline of the steps:
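ELISA read-out of HLA-DR on human lung bronchial epithelial primary cells, measured 24 h post-dosing. Both increases and decreases were scored relative to DMSO vehicle.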

Experiment [19] concerns the target human Thyroid Receptor alpha (THRa1), THRA (gene 7067) (UniProt P10827). In words: ATG_THRa1_TRANS: Attagene TRANS-FACTORIAL HepG2 Assay for human Thyroid Receptor alpha (THRa1) (AID 2283014; active = hit-call score of the fitted dose curve at least 0.9, where 1 is the maximum). An outline of the steps:
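HepG2 cells transiently transfected with chimeric NR-Gal4 and GAL4-UAS reporter units, dosed 24 h. Reporter mRNA quantified by RT-PCR, fluorescent labeling, HpaI digestion and capillary electrophoresis; gain-of-signal fit versus DMSO.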

The nature of experiment [20]: BSK_4H_SRB: Viability Assessment in the BioMAP Diversity Plus: 4H Assay (AID 2283027).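 Note: cells exposed to compound for 24 h before staining.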 The conditions noted are these: primary human endothelial cells (HUVEC). The method, boiled down: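 Human umbilical vein endothelial cells were dosed with chemical and, after 24 h, fixed with 10% TCA, stained with 0.1% sulforhodamine B, and read at 560 nm to give total protein as a cytotoxicity measure. Bidirectional fitting relative to DMSO control.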

Chain of E-selectin (Homo sapiens) (P16581 whole entry, looked up): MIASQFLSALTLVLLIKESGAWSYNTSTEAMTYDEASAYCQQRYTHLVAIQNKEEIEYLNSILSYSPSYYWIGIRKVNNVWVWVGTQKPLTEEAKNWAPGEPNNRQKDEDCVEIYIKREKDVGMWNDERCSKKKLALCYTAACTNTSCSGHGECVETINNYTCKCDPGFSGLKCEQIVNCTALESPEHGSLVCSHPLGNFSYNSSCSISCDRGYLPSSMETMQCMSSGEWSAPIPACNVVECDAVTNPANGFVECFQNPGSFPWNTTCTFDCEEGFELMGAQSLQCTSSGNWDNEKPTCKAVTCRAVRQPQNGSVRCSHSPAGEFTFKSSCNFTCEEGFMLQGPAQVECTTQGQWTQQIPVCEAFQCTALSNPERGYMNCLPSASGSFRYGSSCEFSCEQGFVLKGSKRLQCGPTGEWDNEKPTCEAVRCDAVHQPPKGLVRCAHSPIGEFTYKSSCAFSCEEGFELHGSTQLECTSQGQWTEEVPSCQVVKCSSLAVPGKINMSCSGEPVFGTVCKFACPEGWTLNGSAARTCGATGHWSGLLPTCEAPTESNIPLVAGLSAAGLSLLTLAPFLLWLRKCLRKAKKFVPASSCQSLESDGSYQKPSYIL
Chain of human Vitamin D Receptor (VDR), VDR (gene 7421) (P11473 whole entry, looked up, the tested form may be a part): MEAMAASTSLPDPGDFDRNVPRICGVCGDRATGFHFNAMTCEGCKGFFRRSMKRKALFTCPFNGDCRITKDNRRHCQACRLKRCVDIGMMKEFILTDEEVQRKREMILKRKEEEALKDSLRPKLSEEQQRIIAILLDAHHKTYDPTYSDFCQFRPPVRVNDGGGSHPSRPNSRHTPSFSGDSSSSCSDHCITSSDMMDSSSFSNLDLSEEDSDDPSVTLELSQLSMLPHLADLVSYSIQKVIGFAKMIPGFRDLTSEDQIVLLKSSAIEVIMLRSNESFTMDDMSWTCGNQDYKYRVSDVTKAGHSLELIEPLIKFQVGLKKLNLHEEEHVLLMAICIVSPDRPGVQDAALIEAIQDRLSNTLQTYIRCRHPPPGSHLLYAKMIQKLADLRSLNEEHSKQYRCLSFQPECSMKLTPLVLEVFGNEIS
Chain of human Retinoid X Receptor beta (RXRb), RXRB (gene 6257) (P28702 whole entry, looked up, the tested form may be a part): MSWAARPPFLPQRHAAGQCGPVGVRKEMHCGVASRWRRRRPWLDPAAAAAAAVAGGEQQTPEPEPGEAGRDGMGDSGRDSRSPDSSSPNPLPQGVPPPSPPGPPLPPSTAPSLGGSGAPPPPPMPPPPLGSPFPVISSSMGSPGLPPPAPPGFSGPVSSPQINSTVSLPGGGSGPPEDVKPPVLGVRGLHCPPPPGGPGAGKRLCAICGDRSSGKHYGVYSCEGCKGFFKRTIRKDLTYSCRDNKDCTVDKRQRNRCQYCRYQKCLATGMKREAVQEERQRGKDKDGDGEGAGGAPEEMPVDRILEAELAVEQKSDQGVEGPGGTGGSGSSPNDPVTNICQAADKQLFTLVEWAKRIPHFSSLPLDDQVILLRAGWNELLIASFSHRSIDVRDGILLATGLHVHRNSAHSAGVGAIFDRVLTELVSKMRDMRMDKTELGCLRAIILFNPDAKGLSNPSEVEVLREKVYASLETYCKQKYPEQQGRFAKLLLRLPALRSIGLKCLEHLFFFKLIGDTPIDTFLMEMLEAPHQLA
Chain of human Thyroid Receptor alpha (THRa1), THRA (gene 7067) (P10827 whole entry, looked up, the tested form may be a part): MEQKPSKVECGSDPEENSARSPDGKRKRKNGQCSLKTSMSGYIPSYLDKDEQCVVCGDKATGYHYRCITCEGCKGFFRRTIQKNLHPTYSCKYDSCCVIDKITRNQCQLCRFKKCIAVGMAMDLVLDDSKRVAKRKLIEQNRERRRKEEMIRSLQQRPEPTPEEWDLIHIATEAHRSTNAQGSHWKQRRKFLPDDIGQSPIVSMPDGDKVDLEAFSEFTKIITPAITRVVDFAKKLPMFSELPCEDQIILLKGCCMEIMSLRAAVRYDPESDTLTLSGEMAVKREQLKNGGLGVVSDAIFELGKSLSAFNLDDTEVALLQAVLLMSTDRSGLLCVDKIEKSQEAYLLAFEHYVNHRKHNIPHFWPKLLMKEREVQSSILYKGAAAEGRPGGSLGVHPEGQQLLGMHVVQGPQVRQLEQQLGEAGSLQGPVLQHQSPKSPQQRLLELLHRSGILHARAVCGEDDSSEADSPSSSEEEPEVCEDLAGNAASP

As usually defined, the AC50 is the concentration giving half of the maximal activity seen. On to `CCC(C)c1ccccc1O` (stereo not given), for which, in experiment [1], the half-maximal activity concentration (AC50) was 72.8 µM (active). Also, the result in experiment [2], in experiment [3], in experiment [4], in experiment [5], in experiment [6] and in [7] was inactive. The result in experiment [8], in experiment [9], in experiment [10], in [11], in [12] and in experiment [13] was inactive. Besides, the outcome in experiment [14], in experiment [15], in [16], in [17] and in experiment [18] was inactive.

With `O=S(=O)(O)c1ccccc1`, the outcome in experiment [1] and in [9] was inactive.

On to `CC(=O)Nc1ccc(S(N)(=O)=O)cc1`, for which the outcome in [1] and in experiment [9] was inactive.

As for `CCCCCCc1ccc(N)cc1`, the result in experiment [1], in experiment [19] and in [9] was inactive.

As to `C=CCOCC(CO)(CO)CO`, the molecule was classed as inactive in experiment [1] and in experiment [9].

Consider `CN(Cc1cnc2nc(N)nc(N)c2n1)c1ccc(C(=O)N[C@@H](CCC(=O)O)C(=O)O)cc1`, for which the outcome in experiment [1], in experiment [2], in experiment [3], in experiment [4], in [5] and in experiment [6] was inactive. Besides, the result in [7], in experiment [8], in experiment [10], in [11], in [12] and in experiment [13] was inactive. The outcome in experiment [20], in experiment [14], in experiment [15], in experiment [16], in [17] and in experiment [18] was inactive.

Turning to `CC(=O)CC(C)C`, the molecule was classed as inactive in [1], in [19] and in experiment [9].

For the molecule `CCCCCCCCCC=CCC1CC(=O)OC1=O` (stereo not given), the outcome in [1] and in [9] was inactive.
